From PubChem BioAssay (Tox21)
Inconclusive results are not listed. The source made the active and inactive calls. Unless noted, the call rests on the fitted dose curve; in most records, active means well fitted curve in the direction sought with a large enough effect in the repeat runs; inconclusive means weak or mixed curves; inactive means no such curve, though single readings can be large; an effect the other way counts as inactive or inconclusive.

Assays:
[1] = qHTS assay to identify small molecule antagonists of the thyroid receptor (TR) signaling pathway - cell viability counter screen (AID 743064); further: nearly all actives have a fitted effect of over 50% in size
In short: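 GH3.TRE-Luc cells, 4 h pre-plating; cpd + T3 1 nM final; 37 °C 23.5 h; CellTiter-Fluor 30 min; fluorescence read.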

[2] = qHTS assay to identify small molecule antagonists of the thyroid receptor (TR) signaling pathway (AID 743065); further: series mostly up to about 70 µM; nearly all actives have a fitted effect of over 55% in size
In short: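 GH3.TRE-Luc rat pituitary cells carrying two TR response elements driving luciferase were plated for 4 h, given compound plus 1 nM T3 (final), and incubated 23.5 h at 37 C. ONE-Glo luminescence measured reporter inhibition; CellTiter-Fluor fluorescence tracked cytotoxicity.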

[3] = tested on: thyroid hormone receptor (rat, GH3 cells); assay: qHTS assay to identify small molecule agonists of the thyroid receptor (TR) signaling pathway (AID 743066; calls by dose curve)
[4] = molecular target: Estrogen receptor (Homo sapiens) (UniProt P03372); assay: qHTS assay to identify small molecule antagonists of the estrogen receptor alpha (ER-alpha) signaling pathway (AID 743069; active means well fitted curve in the direction sought with a large enough effect in the signal ratio in the repeat runs, not every such curve was filed as active; the % refers to the signal ratio)
In short: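 Estradiol-stimulated ER-alpha-UAS-bla HEK293 cells, 18 hr compound exposure at 37C. LiveBLAzer B/G substrate, 2 hr RT, fluorescence read.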

[5] = qHTS assay to identify small molecule antagonists of the estrogen receptor alpha (ER-alpha) signaling pathway - cell viability counter screen (AID 743074; calls by dose curve;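 further: HEK293 cells carrying ER-alpha-UAS-bla reporter stimulated with 17beta-estradiol; nearly all actives have a fitted effect of over 45% in size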)
[6] = molecular target: Estrogen receptor (Homo sapiens) (UniProt P03372); assay: qHTS assay to identify small molecule agonists of the estrogen receptor alpha (ER-alpha) signaling pathway (AID 743075; calls by dose curve;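 further: HEK293 GripTite cells with ER-alpha and UAS-driven beta-lactamase reporter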)
[7] = molecular target: Estrogen receptor (Homo sapiens) (UniProt P03372); assay: qHTS assay to identify small molecule agonists of the estrogen receptor alpha (ER-alpha) signaling pathway using the BG1 cell line (AID 743079); further: nearly all actives have a fitted effect of over 20% in size
[8] = qHTS assay to identify small molecule antagonists of the estrogen receptor alpha (ER-alpha) signaling pathway using the BG1 cell line (AID 743080; calls by dose curve;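 further: BG1 cells stimulated with 17beta-estradiol alongside compound; series mostly up to about 70 µM; nearly all actives have a fitted effect of over 25% in size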)
In short: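 After 5 days in phenol-red-free 10% charcoal-stripped FBS medium, BG1-Luc-4E2 cells were seeded, left 24 h at 37 C, co-treated with compounds and 17beta-estradiol for 21.5 h, then assayed for viability and luciferase.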

[9] = qHTS assay to identify small molecule antagonists of the estrogen receptor alpha (ER-alpha) signaling pathway using the BG1 cell line - cell viability counter screen (AID 743081);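 further: compound given together with 17beta-estradiol as the ER stimulus; series mostly up to about 70 µM; nearly all actives have a fitted effect of over 45% in size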
Aromatase (Homo sapiens) = Aromatase (Homo sapiens) (UniProt P11511); assay: qHTS assay to identify aromatase inhibitors (AID 743083); further: series mostly up to about 70 µM; nearly all actives have a fitted effect of over 55% in size
[10] = molecular target: Aryl hydrocarbon receptor (Homo sapiens) (UniProt P35869); assay: qHTS assay to identify small molecule that activate the aryl hydrocarbon receptor (AhR) signaling pathway (AID 743085);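 further: HG2L7.5c1 human HepG2 liver cells with stably integrated DRE-driven firefly reporter; series mostly up to about 70 µM; nearly all actives have a fitted effect of over 15% in size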
In short: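 Luminescence read-out: ONE-Glo reagent, 30 min at room temperature, in HG2L7.5c1 HepG2 reporter cells treated 24 h at 37C. Viability was measured beforehand by CellTiter-Fluor fluorescence after 30 min at 37C.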

[11] = qHTS assay to identify small molecule that activate the aryl hydrocarbon receptor (AhR) signaling pathway - cell viability counter screen (AID 743086);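 further: HepG2 liver cells carrying the AhR DRE luciferase reporter; series mostly up to about 70 µM; nearly all actives have a fitted effect of over 45% in size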
In short: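 HepG2-AhR-luc (HG2L7.5c1) cells, 4000/well, were preincubated 5 h at 37C, exposed to compound in qHTS format for 24 hr at 37C, then given CellTiter-Fluor for 30 min; viability was read as fluorescence in the reporter wells.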

[12] = qHTS assay to identify small molecule antagonists of the peroxisome proliferator-activated receptor gamma (PPARg) signaling pathway - cell viability counter screen (AID 743194); further: nearly all actives have a fitted effect of over 55% in size
In short: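 PPARg-UAS-bla HEK293H cells were plated, rested 5 h at 37 C, then treated with compounds plus rosiglitazone (50 nM final) for 17 h at 37 C; viability was then read by CellTiter-Glo luminescence after 30 min at room temperature.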

[13] = qHTS assay for small molecule agonists of the antioxidant response element (ARE) signaling pathway (AID 743202; active means well fitted activation curve with a large enough effect in the signal ratio in the repeat runs, not every such curve was filed as active; the % refers to the signal ratio)
In short: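 Compounds delivered in DMSO to ARE-bla HepG2 cells (2,000 cells/well, pre-incubated 5 h) and left 16 h at 37 C. LiveBLAzer B/G FRET substrate then added for 2 h at RT before fluorescence reading.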

[14] = qHTS assay for small molecule agonists of the antioxidant response element (ARE) signaling pathway - cell viability counter screen (AID 743203; calls by dose curve; further: nearly all actives have a fitted effect of over 55% in size)
In short: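 Compounds in DMSO were pinned onto ARE-bla HepG2 cells plated 5 hrs earlier at 2,000 cells/well. Sixteen hours later at 37C/5% CO2, CellTiter-Glo was added and luminescence measured after 30 min at room temperature.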

[15] = qHTS assay for small molecule activators of the heat shock response signaling pathway - cell viability counter screen (AID 743209); further: nearly all actives have a fitted effect of over 50% in size
In short: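 Counter screen for cytotoxicity in HeLa HSE-bla reporter cells. Treatment was 5 h at 37 C; viability was detected by luminescent ATP assay (CellTiter-Glo) in the same wells as the beta-lactamase read.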

[16] = qHTS assay for small molecule activators of the heat shock response signaling pathway (AID 743210; active means well fitted activation curve with a large enough effect in the signal ratio in the repeat runs, with a control signal flat, not every such curve was filed as active; the % refers to the signal ratio;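 further: HeLa cells with beta-lactamase reporter driven by heat shock elements; series mostly up to about 63 µM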)
In short: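 Reporter gene assay: HeLa cells stably bearing an HSE-bla construct, compound treatment 5 h at 37 C, LiveBLAzer substrate 2.5 h at RT, fluorescence intensity.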

[17] = qHTS assay to identify aromatase inhibitors - cell viability counter screen (AID 743084)
[18] = molecular target: Peroxisome proliferator-activated receptor gamma (Homo sapiens) (UniProt P37231); assay: qHTS assay to identify small molecule agonists of the peroxisome proliferator-activated receptor gamma (PPARg) signaling pathway (AID 743094; active means well fitted activation curve with a large enough effect in the signal ratio in the repeat runs, not every such curve was filed as active; the % refers to the signal ratio)
In short: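 Following 5 h plating at 37C, PPARg-bla HEK293H cells receive compound or DMSO for 17 h; fluorescence intensity is recorded after LiveBLAzer B/G loading for 1 h at room temperature.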

[19] = molecular target: Peroxisome proliferator-activated receptor gamma (Homo sapiens) (UniProt P37231); assay: qHTS assay to identify small molecule antagonists of the peroxisome proliferator-activated receptor gamma (PPARg) signaling pathway (AID 743191; calls by dose curve; further: series mostly up to about 63 µM; nearly all actives have a fitted effect of over 30% in size)
In short: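 GeneBLAzer PPARg UAS-bla HEK293H cells carrying a UAS-driven beta-lactamase reporter were plated at 3000 cells/well, preincubated 5 h at 37C, then given compound for 17 h at 37C; LiveBLAzer B/G FRET substrate was read after 1 h at room temperature.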

Measured: Potency

Sequence of Peroxisome proliferator-activated receptor gamma (Homo sapiens) (P37231 whole entry, looked up): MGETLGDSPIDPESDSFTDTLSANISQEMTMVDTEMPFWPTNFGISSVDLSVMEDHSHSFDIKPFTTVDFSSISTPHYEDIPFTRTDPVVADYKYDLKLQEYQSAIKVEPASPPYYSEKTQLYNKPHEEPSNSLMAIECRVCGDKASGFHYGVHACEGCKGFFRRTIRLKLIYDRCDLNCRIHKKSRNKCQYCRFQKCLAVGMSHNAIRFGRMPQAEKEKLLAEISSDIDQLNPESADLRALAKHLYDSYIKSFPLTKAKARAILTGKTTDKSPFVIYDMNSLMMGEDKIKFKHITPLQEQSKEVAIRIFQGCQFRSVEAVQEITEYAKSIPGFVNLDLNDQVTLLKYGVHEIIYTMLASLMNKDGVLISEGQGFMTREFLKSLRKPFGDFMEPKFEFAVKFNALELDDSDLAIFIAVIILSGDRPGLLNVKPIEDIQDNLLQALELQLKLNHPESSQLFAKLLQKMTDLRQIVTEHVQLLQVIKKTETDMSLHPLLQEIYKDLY
Sequence of Aryl hydrocarbon receptor (Homo sapiens) (P35869 whole entry, looked up): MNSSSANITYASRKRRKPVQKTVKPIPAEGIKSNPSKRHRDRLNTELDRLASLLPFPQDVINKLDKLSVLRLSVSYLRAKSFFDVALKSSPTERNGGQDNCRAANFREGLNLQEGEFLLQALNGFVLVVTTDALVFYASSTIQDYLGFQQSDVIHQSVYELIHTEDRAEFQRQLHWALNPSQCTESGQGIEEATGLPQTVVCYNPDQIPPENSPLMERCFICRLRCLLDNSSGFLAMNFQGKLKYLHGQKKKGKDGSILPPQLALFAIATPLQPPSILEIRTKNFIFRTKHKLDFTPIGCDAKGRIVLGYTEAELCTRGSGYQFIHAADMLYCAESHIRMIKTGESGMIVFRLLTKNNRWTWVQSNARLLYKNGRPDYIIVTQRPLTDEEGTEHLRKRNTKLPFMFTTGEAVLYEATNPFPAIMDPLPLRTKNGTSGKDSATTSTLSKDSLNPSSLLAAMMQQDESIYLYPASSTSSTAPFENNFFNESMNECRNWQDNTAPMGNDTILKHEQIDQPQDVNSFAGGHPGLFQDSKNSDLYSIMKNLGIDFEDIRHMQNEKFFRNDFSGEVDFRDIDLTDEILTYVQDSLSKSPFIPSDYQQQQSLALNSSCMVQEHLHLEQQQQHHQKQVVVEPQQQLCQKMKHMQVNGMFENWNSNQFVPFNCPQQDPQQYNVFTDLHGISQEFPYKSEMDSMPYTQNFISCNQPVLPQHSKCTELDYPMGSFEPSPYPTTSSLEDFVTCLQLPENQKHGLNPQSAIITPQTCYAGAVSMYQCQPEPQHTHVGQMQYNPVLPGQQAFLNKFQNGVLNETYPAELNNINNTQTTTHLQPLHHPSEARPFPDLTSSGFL
Sequence of Estrogen receptor (Homo sapiens) (P03372 whole entry, looked up): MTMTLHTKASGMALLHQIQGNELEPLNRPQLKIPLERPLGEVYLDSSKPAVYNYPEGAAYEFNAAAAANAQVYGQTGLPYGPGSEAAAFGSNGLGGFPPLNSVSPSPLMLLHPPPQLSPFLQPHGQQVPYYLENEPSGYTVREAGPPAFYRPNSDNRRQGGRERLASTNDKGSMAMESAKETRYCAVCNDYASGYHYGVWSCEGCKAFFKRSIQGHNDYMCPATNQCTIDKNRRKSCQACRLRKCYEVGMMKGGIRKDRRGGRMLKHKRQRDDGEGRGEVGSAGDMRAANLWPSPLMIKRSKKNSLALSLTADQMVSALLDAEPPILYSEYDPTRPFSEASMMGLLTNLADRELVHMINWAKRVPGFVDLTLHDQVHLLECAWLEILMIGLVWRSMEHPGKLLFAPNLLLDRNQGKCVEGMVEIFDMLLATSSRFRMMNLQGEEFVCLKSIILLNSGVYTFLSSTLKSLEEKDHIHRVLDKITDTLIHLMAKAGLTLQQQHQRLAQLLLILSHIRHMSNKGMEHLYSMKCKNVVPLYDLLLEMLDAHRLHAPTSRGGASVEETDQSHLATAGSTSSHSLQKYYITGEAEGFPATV
Sequence of Aromatase (Homo sapiens) (P11511 whole entry, looked up): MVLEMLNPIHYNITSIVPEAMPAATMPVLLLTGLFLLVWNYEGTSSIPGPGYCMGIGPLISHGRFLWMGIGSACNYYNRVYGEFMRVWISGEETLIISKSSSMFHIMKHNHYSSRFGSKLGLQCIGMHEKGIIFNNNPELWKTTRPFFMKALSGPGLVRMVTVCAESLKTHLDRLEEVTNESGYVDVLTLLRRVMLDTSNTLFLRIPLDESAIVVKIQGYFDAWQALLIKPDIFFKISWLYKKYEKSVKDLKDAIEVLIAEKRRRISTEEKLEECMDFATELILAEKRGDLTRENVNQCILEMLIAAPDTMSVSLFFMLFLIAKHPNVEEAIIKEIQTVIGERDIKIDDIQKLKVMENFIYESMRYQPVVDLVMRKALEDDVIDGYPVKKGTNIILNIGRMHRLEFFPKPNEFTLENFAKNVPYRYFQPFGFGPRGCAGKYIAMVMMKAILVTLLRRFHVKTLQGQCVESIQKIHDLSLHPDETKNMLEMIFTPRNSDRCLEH

CC(C)CO
inactive: [1] | [2] | [3] | [4] | [5] | [6] | [7] | [8] | [9] | Aromatase (Homo sapiens) | [10] | [11] | [12] | [13] | [14] | [15] | [16]

O=C1CCC(=O)N1Cl
inactive: [1] | [2] | [3] | [4] | [5] | [6] | [7] | [8] | [9] | Aromatase (Homo sapiens) | [17] | [10] | [11] | [18] | [12] | [13] | [14] | [15] | [16]

C=CC/C=C/C
inactive: [1] | [2] | [3] | [4] | [5] | [6] | [8] | [9] | Aromatase (Homo sapiens) | [17] | [10] | [11] | [18] | [12] | [13] | [14] | [15] | [16]

CN(C)CCOC(=O)C(c1ccccc1)C1(O)CCCC1 (stereo unspecified)
inactive: [1] | [2] | [3] | [4] | [5] | [6] | [7] | [8] | [9] | Aromatase (Homo sapiens) | [17] | [10] | [11] | [18] | [12] | [13] | [14] | [15] | [16]

CC1=C(O)C(=O)C(C)O1 (stereo unspecified)
inactive: [1] | [2] | [3] | [4] | [5] | [6] | [7] | [8] | [9] | Aromatase (Homo sapiens) | [17] | [10] | [11] | [12] | [13] | [14] | [15] | [16]

CCCCOCCOC(=O)COc1ccc(Cl)cc1Cl
inactive: [1] | [2] | [3] | [4] | [5] | [6] | [8] | [9] | Aromatase (Homo sapiens) | [17] | [10] | [11] | [18] | [12] | [13] | [14] | [15]

O=C(O)[C@H](O)c1ccccc1
inactive: [1] | [2] | [3] | [4] | [5] | [6] | [8] | [9] | Aromatase (Homo sapiens) | [17] | [10] | [11] | [18] | [19] | [12] | [13] | [14] | [15] | [16]

COc1nc(N)nc2nc[nH]c12
inactive: [1] | [2] | [3] | [4] | [5] | [6] | [7] | [9] | Aromatase (Homo sapiens) | [17] | [11] | [18] | [12] | [13] | [14] | [15]

C/C(CC(C)C)=N\O
inactive: [1] | [2] | [3] | [4] | [5] | [6] | [7] | [8] | [9] | Aromatase (Homo sapiens) | [17] | [10] | [11] | [13] | [14] | [15] | [16]

O=C(O)c1cc2ccccc2nc1C(=O)O
inactive: [1] | [2] | [3] | [4] | [5] | [6] | [8] | [9] | Aromatase (Homo sapiens) | [17] | [10] | [11] | [18] | [12] | [13] | [14] | [15] | [16]

CC(C)[C@H]1CC[C@H](C)C[C@@H]1O
inactive: [1] | [2] | [3] | [5] | [9] | Aromatase (Homo sapiens) | [17] | [10] | [11] | [18] | [12] | [13] | [14] | [15]

CCCc1ccc(O)cc1
inactive: [1] | [2] | [3] | [4] | [5] | [6] | [9] | Aromatase (Homo sapiens) | [17] | [11] | [18] | [12] | [13] | [14] | [15] | [16]

CC(C)COC(=O)c1ccccc1
inactive: [1] | [2] | [3] | [4] | [5] | [6] | [9] | [17] | [10] | [11] | [18] | [12] | [15]
